According to PubChem BioAssay (NCATS):

Assay: qHTS profiling of the MIPE4 collection as inhibitors of Plasmodium falciparum (3D7) proliferation (AID 743344);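 also: scaled between DMSO vehicle wells and 0.29 µM artemisinin as full inhibition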
Settings: P. falciparum 3D7 in erythrocytes, SYBR Green DNA fluorescence, 72 h; at 28.5 µM unless noted
Description: Plasmodium falciparum is a virulent malarial parasite that kills 1-2 million people worldwide each year. Transmitted by mosquitoes, the sporozoite form of the parasite enters the blood stream to infect hepatocytes, where they become merozoites that infect red blood cells (erythrocytes). Within erythrocytes, merozoites begin a […] cycle of growth and division, after which the parasite is released to infect new red blood cells. Gametocytes, which form within erythrocytes as well, circulate in the bloodstream and are ingested by the mosquito, thereby completing the life cycle. To profile malarial isolates for differential chemical responses and to identify inhibitors of malarial growth, an assay that measures P. falciparum growth and replication within erythrocytes was employed. This assay uses a DNA binding fluorescent dye (SYBR Green) to detect parasite DNA following cell lysis. Because mature erythrocytes lack DNA, only Plasmodium-derived DNA is detected.
The SYBR Green viability assay was adapted from a method described previously (Plouffe et al., 2008). For screening 3 ul culture medium was dispensed into 1536 well black clear bottom plates (Aurora Biotechnologies) using a Multidrop Combi (Thermo Fisher Scientific Inc.), 23 nL compounds in DMSO were added by a pin tool (Kalypsys), and 5 ul of erythrocytes infected with P. falciparum (0.3% parasitemia, 2.5% hematocrit final concentration) were added. The plates were incubated at 37 C in a humidified incubator in 5% CO2 for 72 h, and 2 ul lysis buffer (20 mM Tris HCl, 10 mM EDTA, 0.16% saponin, 1.6% triton X, 10X SYBR Green I supplied as 10,000X […] by Invitrogen) was added to each well. The plates were mixed for 25 sec with gentle shaking and incubated overnight at room temperature in the dark. The following morning, fluorescence intensity at 485(14) nm excitation and 535(25) nm emission wavelengths was measured on an EnVision (Perkin Elmer) plate reader. Plate reads were normalized relative to the control inhibitor (0.29 uM artemisinin) and vehicle (DMSO) wells present on each plate and then corrected by an algorithm using vehicle-only control plates at the beginning and end of the compound plate stack.

Row | SMILES | parasite growth, % of DMSO control
1 | CC(=O)[C@H]1CC[C@H]2[C@@H]3CC=C4C[C@@H](O)CC[C@]4(C)[C@H]3CC[C@]12C | 89.9%
2 | O=C(NCC1CN(c2ccc(N3CCOCC3=O)cc2)C(=O)O1)c1ccc(Cl)s1 (stereo not given) | 74.4%
3 | NCCCC(O)(P(=O)(O)O)P(=O)(O)O | 96%
4 | OCc1ccc(-c2nn(Cc3ccccc3)c3ccccc23)o1 | 74.2%
5 | Cc1noc(NS(=O)(=O)c2ccc(N)cc2)c1C | 96.2%
6 | CC(C)(C)C(=O)OCOP(=O)(COCCn1cnc2c(N)ncnc21)OCOC(=O)C(C)(C)C | 68.2%
7 | CCOC(=O)c1ccc(C#Cc2ccc3c(c2)C(C)(C)CCS3)nc1 | 36.2%
8 | Nc1nc(=S)c2[nH]cnc2[nH]1 | 93.4%
9 | Cc1onc(-c2ccccc2Cl)c1C(=O)N[C@@H]1C(=O)N2[C@@H]1SC(C)(C)[C@@H]2C(=O)O | 86.7%
10 | COc1cc(NS(=O)(=O)c2ccc(N)cc2)nc(OC)n1 | 39.3%
11 | C#CCN[C@@H]1CCc2ccccc21 | 95.8%
12 | O=S(=O)(O)CCS | 87.9%
13 | COCCCOc1cc(C[C@@H](C[C@H](N)[C@@H](O)C[C@H](C(=O)NCC(C)(C)C(N)=O)C(C)C)C(C)C)ccc1OC | 40.6%
14 | COC(=O)Nc1nc2ccc(Sc3ccccc3)cc2[nH]1 | 75.4%
15 | C[C@@H]1CN(c2c(F)c(N)c3c(=O)c(C(=O)O)cn(C4CC4)c3c2F)C[C@H](C)N1 | 55.7% [at 9.64 µM]
16 | CC(C)C1CCC(C(=O)N[C@H](Cc2ccccc2)C(=O)O)CC1 (stereo not given in full) | 87.2%
17 | NC(=O)c1cccnc1 | 98.2%
18 | O=c1oc2c(O)c(O)cc3c(=O)oc4c(O)c(O)cc1c4c23 | 4.91%
19 | CCCCS(=N)(=O)CCC(N)C(=O)O (stereo not given) | 102%
20 | C1CCC(C(CC2CCCCN2)C2CCCCC2)CC1 (stereo not given) | 6.92%

Row | SMILES | parasite growth, % of DMSO control
21 | CCCCc1oc2ccc(NS(C)(=O)=O)cc2c1C(=O)c1ccc(OCCCN(CCCC)CCCC)cc1 | 7.48%
22 | CCN1CCCC1CNC(=O)c1cc(S(N)(=O)=O)ccc1OC (stereo not given) | 101%
23 | CNC(=O)c1cc(Oc2ccc(NC(=O)Nc3ccc(Cl)c(C(F)(F)F)c3)cc2)ccn1 | 15.4%
24 | Nc1nc(N)nc(-c2cc(Cl)ccc2Cl)n1 | 83.2%
25 | CN(C)CCc1c[nH]c2ccc(CS(=O)(=O)N3CCCC3)cc12 | 94.3%
26 | Nc1nc(N)c2nc(CNc3ccc(C(=O)NC(CCC(=O)O)C(=O)O)cc3)cnc2n1 (stereo not given) | 25%
27 | CCOC(=O)c1ccc(OC(=O)CCCCCN=C(N)N)cc1 | 93%
28 | COc1cc(NCc2ccc3nc(N)nc(N)c3c2C)cc(OC)c1OC | 15.9%
29 | C[C@@H](NCCCc1cccc(C(F)(F)F)c1)c1cccc2ccccc12 | 16.2%
30 | CNCC[C@H](Oc1cccc2ccccc12)c1cccs1 | 6.18%
31 | CC[C@H](C)C(=O)O[C@H]1C[C@@H](C)C=C2C=C[C@H](C)[C@H](CC[C@@H]3C[C@@H](O)CC(=O)O3)[C@H]21 | 73.9%
32 | CC(N)C12CC3CC(CC(C3)C1)C2 (stereo not given) | 76.2%
33 | CC[C@H](NC(C)C)[C@H](O)c1ccc(O)c2[nH]c(=O)ccc12 | 96.3%
34 | CCc1cc(C(N)=S)ccn1 | 4.85%
35 | CNC1CCCN(c2c(F)cc3c(=O)c(C(=O)O)cn(C4CC4)c3c2OC)C1 (stereo not given) | 20.4%
36 | NC1(c2ccc(-c3nc4ccn5c(=O)[nH]nc5c4cc3-c3ccccc3)cc2)CCC1 | 5.65%
37 | CN(C)CCc1c[nH]c2ccc(C[C@H]3COC(=O)N3)cc12 | 107%
38 | O=C(O)c1ccc(-n2nc(-c3ccccc3O)nc2-c2ccccc2O)cc1 | 50.5%
39 | CO[C@@]12[C@H](COC(N)=O)C3=C(C(=O)C(C)=C(N)C3=O)N1C[C@@H]1N[C@@H]12 | 6.13%
40 | N[C@@H](C(=O)N[C@@H]1C(=O)N2C(C(=O)O)=C(Cl)CS[C@H]12)c1ccccc1 | 80.9%
